Rab9 promoter act – Rab9 promoter activation. Huh7 Rab9 promoter-luciferase reporter, luminescence, 24 h. Potency, µM (highest dose often 9.22 µM), for the others: at the highest dose activation, negative = inhibition, hits mostly activators. actives 2.8% (n = 320,000); further: % of control where 0% means no effect; nearly all actives have a fitted effect of over 60% in size
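Measured in stably transfected Huh7 cells bearing a Rab9 promoter–luciferase construct: 24 h compound treatment at 37 °C, followed by luminescence detection.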
SMN2 splice up – SMN2 splice variant enhancement. HEK293 SMN2-luciferase splicing reporter, luminescence, 30-36 h. Potency, µM (doses to about 46.1 µM), for inactives: at the highest dose activity change, positive = activation, usual class: activators. actives 2.8% (n = 210,000). AID 1458; further: % of control where 0% means no effect; nearly all actives have a fitted effect of over 55% in size
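HEK293 cells carry an SMN2 […]–luciferase reporter in which exon 7 inclusion puts luciferase in frame. Cells were plated 10-12 h before compound addition, then incubated 30-36 h at 37C. ONE-Glo luminescence was read; sodium butyrate at 4.5 mM final served as control.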
FLuc counter – inhibits or activates purified firefly luciferase, miR-21 counter-screen. purified FLuc, Km substrates, luminescence inhibition. Potency, µM (titrated, usually from 57.5 µM), without a hit: at the top dose activity change, negative = inhibition, usual class: inhibitors. actives 6.9% (n = 360,000). AID 588342;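 further: plate controls were vehicle for no effect and reference inhibitor for full effect; nearly all actives have a fitted effect of over 55% in size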
Target sequence (P08659 whole entry, looked up): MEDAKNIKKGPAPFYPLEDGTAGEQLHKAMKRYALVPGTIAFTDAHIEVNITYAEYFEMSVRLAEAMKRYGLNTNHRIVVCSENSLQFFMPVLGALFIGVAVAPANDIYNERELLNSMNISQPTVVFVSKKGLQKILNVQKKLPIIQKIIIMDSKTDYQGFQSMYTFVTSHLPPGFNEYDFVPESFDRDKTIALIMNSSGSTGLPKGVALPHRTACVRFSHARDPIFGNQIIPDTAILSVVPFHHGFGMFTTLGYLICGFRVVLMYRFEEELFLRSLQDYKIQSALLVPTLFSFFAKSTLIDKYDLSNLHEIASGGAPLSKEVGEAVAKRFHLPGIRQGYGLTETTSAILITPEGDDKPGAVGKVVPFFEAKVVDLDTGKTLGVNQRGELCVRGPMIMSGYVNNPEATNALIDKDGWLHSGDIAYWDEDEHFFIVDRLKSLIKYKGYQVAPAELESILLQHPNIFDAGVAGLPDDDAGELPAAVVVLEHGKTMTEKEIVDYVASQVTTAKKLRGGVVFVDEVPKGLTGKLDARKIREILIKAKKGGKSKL
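Purified P. pyralis luciferase, 10 nM final, with Km-level 10 uM D-luciferin and 10 uM ATP in 50 mM Tris acetate pH 7.5, 10 mM Mg acetate, 0.01% Tween-20, 0.05% BSA; 6-point qHTS titration about 60 µM downward; luminescence read.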
NPC1 promoter act – activators of NPC1 promoter. Huh7 NPC1 promoter luciferase reporter, 24 h. Potency, µM (doses to about 9.22 µM), without a hit: top-dose activation, hits mostly activators. actives 2.4% (n = 320,000). AID 485313; further: % of control where 0% means no effect; nearly all actives have a fitted effect of over 60% in size
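Huh7 cells stably carrying NPC1 promoter–luciferase, plated in Opti-MEM with 10% FBS for 2 h, were exposed to compound in DMSO for 24 h at 37 °C; luciferase reagent was added for 10 min and luminescence read.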
ELG1 genotoxic – inducers of genotoxicity in HEK293T ELG1-luciferase cells; HEK293T ELG1-luciferase reporter, luminescence, 16 h; Potency, µM (titrated, usually from 46 µM), for inactives: top-dose activity change, positive = activation, actives largely listed as activators; actives 1.3% (n = 330,000); further: % of control where 0% means no effect; nearly all actives have a fitted effect of over 60% in size
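Screening used a luciferase reporter fused to human ELG1 in HEK293T cells. Luminescence was read on a CCD plate imager after 16 hr exposure and 30 min ONE-Glo incubation.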
Starred values were filed as active, the others as inactive; ? = inconclusive; . = not tested or not shown; [ ] = remark or other dose. Only some compounds are listed: those with a hit (about 7.5% of all), similar ones and a draw of the others. The call rests on the fitted dose curve; in most records, active means well fitted curve in the direction sought with a large enough effect; inconclusive means small, poorly fitted or top-dose-only effect, or another doubt; inactive means no such curve, though single readings can be large; an effect the other way counts as inactive or inconclusive. Potency means the concentration at half of the fitted maximal effect.

SMILES | Rab9 promoter act | SMN2 splice up | FLuc counter | NPC1 promoter act | ELG1 genotoxic
CC(=O)c1sc(NC(=O)c2ccc(Br)o2)nc1C | 27%[1.84 µM] | . | 19µM* | ? | 16µM*
COc1cccc(C(=O)COC(=O)CCCC(=O)NC2CCCCC2)c1 | 0% | . | 27µM* | -3% | -1%
C[C@@H]1c2ccccc2Cn2cc3c(c21)C(=O)c1cccc(OP(=O)(O)OCc2ccccc2)c1C3=O | . | -8%[9.22 µM] | . | . | .
N#C/C(=C/c1ccco1)c1nc2ccccc2s1 | 3.5µM* | ? | 1.9µM* | 18% | 16µM*
N#Cc1cnn(Cc2ccccc2)c1N | 2% | -9% | 1% | -1% | -1%
CCOc1ccc(N=CNc2ccc(OCC)cc2)cc1 | -5% | . | ? | 12% | -1%
CC(C)c1ccc(C(=O)NN2C(=O)C3CCCCC3C2=O)cc1 (stereo not given) | 3.2µM* | 11µM* | 2.1µM* | 3.5µM* | ?
Cc1nc(NCCO)c2nc(-c3ccccc3)n(CCCN(C)C)c2n1 | . | -13% | . | . | .
CCn1c(=S)sc2c(=O)n(CC(=O)Nc3cccc(Cl)c3)c(C)nc21 | -16% | . | 0% | -4% | -12%
N#C/C(=C\c1ccc(O)cc1)C(=O)N1CCCC1 | -1% | . | -12% | -3% | 4%
CCC(=O)Nc1nnc(-c2cccs2)s1 | ? | 21% | -15% | 17% | ?
Cn1c(NC(=O)c2cc(-c3ccc4c(c3)OCO4)nc3ccccc23)cc(=O)n(C)c1=O | 20% | 10µM* | 2.1µM* | 30% | ?
OCC1(CO)COC(CCc2ccccc2)=N1 | -4% | . | -1% | -2% | 0%
O=[N+]([O-])c1ccccc1N/N=C/c1ccccc1 | ? | . | ? | 4µM* | ?
C/C(CC(=O)Nc1ccc(N(C)C)cc1)=N\NC(=O)c1ccccc1O | 10% | . | 12µM* | 5% | -1%
CCCCN1C(=O)/C(=C/C=C2/CC(C)(C)CN2C)SC1=S | ? | 16% | 9.5µM* | 28% | ?
O=[N+]([O-])c1ccc(CSc2nc3ccccc3[nH]2)cc1 | 2.2µM* | 16µM* | 6µM* | 4µM* | ?
O=C(c1cccc(COc2cccc3ccccc23)c1)N1CCCC1 | 2.5µM* | 22µM* | 17µM* | ? | 15%
COc1ccc(Cl)cc1NS(=O)(=O)c1cccc(C(=O)NC2CC2)c1 | . | . | . | . | -1%
COc1ccc(-c2nc3c(-c4ccc(Cl)cc4)cnn3cc2C)cc1F | -3% | . | 0% | -8% | 1%
Cc1cc(=O)[nH]c(N/N=C/c2cc(C)n(-c3ccccc3)c2C)n1 | ? | . | 7.6µM* | 3.2µM* | 9.2µM*
CC(=O)c1ccc(NC(=O)Nc2ccccc2)cc1 | 0.32µM* | 11µM* | 7.6µM* | 0.45µM* | 1.8µM*
O=C1CCC/C(=N/Nc2ccc(Cl)cc2)C1 | 4% | -12% | ? | -3% | 2%
O=C1N=C(c2ccccc2)S/C1=C\c1cccs1 | 19% | 3% | 3.8µM* | 24% | ?
O=c1c(C=NCCCO)c(-c2ccccc2)[nH]n1-c1nc2ccccc2s1 | -12% | . | 15µM* | 0% | 11%
SMILES | Rab9 promoter act | SMN2 splice up | FLuc counter | NPC1 promoter act | ELG1 genotoxic
CC(=O)c1cnc(Nc2cccc(C)c2)s1 | 2.5µM* | 18µM* | ? | ? | 11%
O=C(COC(=O)/C=C/c1ccccc1[N+](=O)[O-])Nc1ccc(OCc2ccccc2)cc1 | ? | 13µM* | 1% | ? | ?
COc1ccc(/C=N/NC(=O)c2ccn[nH]2)cc1CSc1ccccn1 | ? | . | 11µM* | ? | ?
CC(Oc1ccccc1F)C(=O)Nc1ccc2ccccc2c1 (stereo not given) | 5% | 3.5µM* | ? | -4% | 2%
CC(NC(=O)c1ccco1)C(=O)N1CCCCC1 (stereo not given) | -20% | . | 3% | -3% | -9%
COc1ccc(CCNC(=O)c2cnc3sc(N4CCOCC4)nn3c2=O)cc1 | . | -6% | -9% | . | .

Screens deposited in PubChem BioAssay by National Center for Advancing Translational Sciences (NCATS).
